Among the data in PubChem BioAssay (EPA / NIEHS) are outcome and AC50 values, retold here.

Records with an inconclusive call do not appear. More than one record can exist for a structure, and the calls need not agree. Activity calls are given as the source filed them. Rule for the calls: active = hit-call score of the fitted dose curve at least 0.9, where 1 is the maximum; inconclusive = response in the unintended direction; inactive = score below 0.9.

Experiment [1] is described as follows: ACEA_AR_agonist_AUC_viability: ACEA Biosciences xCELLigence Real-Time Cell Analysis on Androgen Receptor Agonism for Viability (AID 2283775).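 For AC50: viability read 80 hours after compound addition.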 Summed up: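 Real-time impedance tracking of 22Rv1 growth, readings every 5 min for 5 h then hourly; area-under-curve viability endpoint at 80 hours, relative to DMSO. Compounds at eight concentrations, 1:4 steps, top 100 uM, n = 2.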

The nature of experiment [2]: ACEA_AR_antagonist_AUC_viability: ACEA Biosciences xCELLigence Real-Time Cell Analysis on Androgen Receptor Antagonism for Viability (AID 2283776).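 Note: 22Rv1 human prostate cancer cells growing on impedance electrode plates; hits lower the growth signal relative to DMSO meaning cytotoxicity.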 An outline of the steps: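 Impedance read-out (RT-CES): area under growth curve at 80 h post-dose, loss of signal scored vs DMSO baseline. 22Rv1 cells; 8-pt 1:4 series, top 100 uM final, ≤0.5% DMSO; biological duplicate.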

Experiment [3] in a line: ArunA_NOG_NucleusCount: ArunA Biomedical's Neurite Outgrowth (NOG) Assay for Nucleus Count (AID 2283756). Here is the method:
ArunA_NOG (Neurite Outgrowth) is a cell-based, image-based assay that uses human H9-derived embryonic differentiated neurons (hNN). Measurements were taken 48 hours after chemical dosing in a 96-well plate.ArunA_NOG_NucleusCount is an assay component measured from the ArunA_NOG assay. It is designed to make measurements of viability related to the number of neurons, using a form of viability reporter, as detected with fluorescence intensity signals by HCS Fluorescent Imaging technology. Data from the assay component ArunA_NOG_NucleusCount was analyzed at the endpoint, ArunA_NOG_NucleusCount, in the positive analysis fitting direction relative to DMSO as the negative control and baseline of activity. […]
Chemical treatment: Differentiated hNN cells were seeded and immediately exposed to test medium for 48 h. Following chemical exposure, cell bodies were stained with Hoechst 33,258 to quantitate viable neuron count and neurites were labeled with bIII-tubulin/DyLight1 488. High content imaging assessed the neurite outgrowth endpoints: neurite total length per neuron (um), neurite count per neuron, and branch points per neurite using the methods described in (Harrill et al 2010). […] Plates were then loaded into a Cellomics ArrayScan VTI HCS reader high-content imaging system (ThermoFisher Scientific, Waltham, MA) for automated image acquisition and morphometric analyses. […]

A short description of experiment [4]: ArunA_NOG_NeuriteLength: ArunA Biomedical's Neurite Outgrowth (NOG) Assay for Neurite Length (AID 2283757). Summed up:
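Differentiated human H9-derived neurons were exposed for 48 h from seeding, then stained with Hoechst and βIII-tubulin. Automated high-content imaging gave total neurite length per valid neuron, counting processes >10 um. Loss of signal was scored versus DMSO.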

Experiment [5] can be described thus: ArunA_NOG_NeuritesPerNeuron: ArunA Biomedical's Neurite Outgrowth (NOG) Assay for Neurites Per Neuron (AID 2283758). An outline of the steps: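 Differentiated human H9-derived neurons exposed to chemicals for 48 h from seeding, then stained with Hoechst and βIII-tubulin/DyLight 488. Automated imaging counted neurites (processes >10 um) per valid neuron; loss of signal versus DMSO scored.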

Experiment [6] can be described thus: ArunA_NOG_BranchPointsPerNeurite: ArunA Biomedical's Neurite Outgrowth (NOG) Assay for Branch Points Per Neurite (AID 2283759). Summed up: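 Automated image analysis traced neurites (processes >10 um) from valid cell bodies after Hoechst and βIII-tubulin staining. hNN cells from H9 embryonic stem cells, 48 h exposure. Fitted bidirectionally against DMSO.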
Experiment [7] relates to zebrafish Estrogen Receptor (ESR2B), gene 317733. Description: ATG_zfER2b_XSP1: Attagene TRANS-FACTORIAL Multi-Species (XSP1) HepG2 Assay for zebrafish Estrogen Receptor (ESR2B) (AID 2283773). Here is the method:
(§1) ATG_XSP1_multi-species_TRANS is a cell-based, multiplexed assay created by modifying the existing Attagene TRANS-FACTORIAL system to include a panel of nuclear receptors from some or all the following species: human (Homo sapiens), mouse (Mus musculus), frog (Xenopus laevis), zebrafish (Danio rerio), chicken (Gallus gallus), and turtle (Chrysemys picta). The ECOTOX-FACTORIAL format uses HepG2, a human liver cell line, with measurements taken at 24 hours after chemical dosing in a 24-well plate. Xsp1 included 3 nM 6-alpha-fluorotestosterone to partially stimulate the androgen receptor.ATG_zfER2b_XSP1 is one of 29 assay components measured or calculated from the ATG_XSP1_multi-species_TRANS assay. It is designed to make measurements of mRNA induction, a form of inducible reporter, as detected with fluorescence intensity signals by Reverse transcription polymerase chain reaction (RT-PCR) and Capillary electrophoresis technology.The assay endpoint ATG_zfER2b_XSP1 was analyzed in the positive analysis fitting direction relative to DMSO as the negative control and baseline of activity. […] Furthermore, this assay endpoint can be referred to as a primary readout, because this assay has produced multiple assay endpoints where this one serves a reporter gene function. […]

Experiment [8] concerns frog Estrogen Receptor (ESR2), gene 100174814. Briefly: ATG_frER2_XSP1: Attagene TRANS-FACTORIAL Multi-Species (XSP1) HepG2 Assay for frog Estrogen Receptor (ESR2) (AID 2283774). An outline of the steps:
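Transactivation of an exogenous receptor-Gal4 fusion is tracked in transfected HepG2 cells via induced reporter transcript levels. After 24 h treatment, RT-PCR with capillary electrophoresis quantifies signal gain over DMSO.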

In experiment [9] the test system is frog Estrogen Receptor (ESR1), gene 398734. Briefly: ATG_frER1_XSP1: Attagene TRANS-FACTORIAL Multi-Species (XSP1) HepG2 Assay for frog Estrogen Receptor (ESR1) (AID 2283777). An outline of the steps: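 Human hepatoma HepG2 cells carried transiently transfected multiplexed Gal4-driven reporters and were exposed to test chemicals for 24 hours. Transcripts were quantified by fluorescent RT-PCR with capillary electrophoresis, referenced to DMSO.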

The subject of experiment [10] is zebrafish Estrogen Receptor (ESR2A), gene 317734. Description: ATG_zfER2a_XSP1: Attagene TRANS-FACTORIAL Multi-Species (XSP1) HepG2 Assay for zebrafish Estrogen Receptor (ESR2A) (AID 2283778). Here is the method: as §1, with “receptor.ATG_zfER2a_XSP1” for “receptor.ATG_zfER2b_XSP1”, “ATG_zfER2a_XSP1” for “ATG_zfER2b_XSP1”

Take `CCCCCCCCCCCC`: the outcome in experiment [1] was inactive.

With `CCCCc1oc2ccccc2c1C(=O)c1cc(I)c(OCCN(CC)CC)c(I)c1`, the results for the AC50 in experiment [1] and in [2] were 9.56 µM (active) and 9.15 µM (active), respectively.

As for `CCCCc1ccc2ccccc2c1S(=O)(=O)O`, the concentration at half-maximal activity (AC50) in [1] is 3.3 µM (active). For the same molecule, the call in experiment [2] was inactive.

Take `O=C(O)c1cccc(C(=O)O)n1`: in experiment [2], the molecule was called inactive.

With `CC(C)[C@@H]1CC[C@@H](C)C[C@H]1O`, in experiment [1], the call was inactive. In addition, in experiment [2], the AC50 was 0.541 µM (active).

For `O=C1NS(=O)(=O)c2ccccc21`, the molecule was classed as inactive in experiment [1] and in [2].

For `CC(C)c1c(C(=O)Nc2ccccc2)c(-c2ccccc2)c(-c2ccc(F)cc2)n1CC[C@@H](O)C[C@@H](O)CC(=O)O`, the values for the AC50 in [1] and in [2] were 4.23 µM (active) and 4.96 µM (active), respectively.

Turning to `CCCCCCCCCC=CCC1CC(=O)OC1=O` (stereo not given), the call in experiment [2] was inactive.

For the molecule `CCCCCCCCCCCC(=O)O`, the outcome in experiment [1] and in [2] was inactive.

As for `Cc1cc(C(=C2C=CC(=Nc3ccc(S(=O)(=O)O)cc3)C=C2)c2ccc(Nc3ccc(S(=O)(=O)O)cc3)cc2)cc(S(=O)(=O)O)c1N`, the call in [1] and in experiment [2] was inactive.

`NS(=O)(=O)O`: the outcome in [1] and in [2] was inactive.

As to `N=C(N)c1ccc(OCCCCCOc2ccc(C(=N)N)cc2)cc1`, the AC50 in experiment [2] is 17.3 µM (active).

In the case of `Cc1cc(Cc2cc(C)cc(C(C)(C)C)c2O)c(O)c(C(C)(C)C)c1`, the molecule was called inactive in experiment [1]. Moreover, the AC50 in [2] was 21.4 µM (active).

Take `Cc1cc(C(C)(C)C)c(O)c(C(C)(C)C)c1`: in experiment [1], the call was inactive. For the same molecule, the AC50 in experiment [2] was 0.144 µM (active).

Regarding `CC(=O)Nc1ccc(O)cc1`, the molecule was called inactive in experiment [1] and in experiment [2].

Regarding `NCCN`, the result in experiment [1] and in [2] was inactive.

As for `Cc1[nH]nc2c1N=C(c1ccccc1Cl)c1cc([N+](=O)[O-])ccc1N2`, the AC50 in experiment [1] was 1.75 µM (active); in experiment [2], 2.04 µM (active).

Take `CN(C)CCOC(c1ccccc1)c1ccccc1`: the outcome in experiment [1] and in [2] was inactive.

Turning to `CCC(C)c1ccccc1O` (stereo not given), the result in [1] and in experiment [2] was inactive.

For `OCC(CO)(CBr)CBr`, the call in [3], in experiment [1] and in experiment [2] was inactive.

As to `O=C(CCCN1CCC(O)(c2ccc(Cl)cc2)CC1)c1ccc(F)cc1`, the AC50 was 78.9 µM (active) in experiment [3]; 78.1 µM (active) in [4]; 77.9 µM (active) in experiment [5]; 73.3 µM (active) in [6]; 63.8 µM (active) in experiment [1]; 53.7 µM (active) in [2].

Regarding `Cc1ccc(S(=O)(=O)O)cc1`, the result in [1] and in experiment [2] was inactive.

For `CCCCCCCCCCCCOC(=O)c1cc(O)c(O)c(O)c1`, the figures for the AC50 in [1] and in experiment [2] were 7.6 µM (active) and 3.44 µM (active), respectively.

With `CCc1ccccc1O`, the molecule was called inactive in [1] and in experiment [2].

As to `NCc1cccc(CN)c1`, the outcome in experiment [1] was inactive.

For the molecule `CCCCC(CC)C(=O)O` (stereo not given), in [1], the AC50 is 4.14 µM (active). The molecule was classed as inactive in experiment [1] and in experiment [2].

As for `C[C@]12CC[C@@H]3c4ccc(O)cc4CC[C@H]3[C@@H]1C[C@@H](O)[C@@H]2O`, the AC50 in experiment [7] is 0.0143 µM (active); in [8], 0.0279 µM (active); in experiment [2], 1.16 µM (active); in experiment [9], 0.0279 µM (active); in experiment [10], 0.0157 µM (active).

On to `CCCCCCc1ccc(N)cc1`, for which the molecule was called inactive in experiment [1] and in experiment [2].

For the molecule `COc1cc([N+](=O)[O-])ccc1N`, the outcome in experiment [1] and in [2] was inactive.

Take `c1cnc2c(c1)ccc1cccnc12`: the AC50 in experiment [1] was 3.4 µM (active); in [2], 3.57 µM (active).

Take `CCCCC=O`: the outcome in experiment [1] and in [2] was inactive.

Regarding `CC(O)COc1ccccc1` (stereo not given), the result in experiment [1] and in experiment [2] was inactive.

As to `NC(=NCCCCCCN=C(N)/N=C(\N)Nc1ccc(Cl)cc1)/N=C(\N)Nc1ccc(Cl)cc1`, the AC50 in experiment [1] is 10.5 µM (active); in experiment [2], 10.6 µM (active).

As to `O=C(c1ccccc1)c1ccccc1`, in experiment [2], the result was inactive.

For the molecule `Cc1ccc(C)c(S(=O)(=O)O)c1`, the outcome in [1] was inactive. Further, in [2], the AC50 is 0.221 µM (active).

On to `CN(Cc1cnc2nc(N)nc(N)c2n1)c1ccc(C(=O)N[C@@H](CCC(=O)O)C(=O)O)cc1`, for which the AC50 in experiment [1] is 0.787 µM (active); in experiment [2] it was 0.551 µM (active).
